HIV TAR-Tat: HIV-1 TAR-Tat binding disruption. HIV-1 TAR RNA, Tat peptide displacement FRET; stronger effect = higher value. AID 1259389. z-score (concentration not given with the values). actives 0.6% (n = 100,000); active = z-score of 3 or more in at least 2 runs
CDC25B CDK2 inh: human CDC25B-CDK2/CyclinA binding inhibition; AID 1259370; P30305+P24941; z-score (concentration not given with the values); HTRF CDC25B-CDK2/CyclinA binding, anti-His/anti-Flag; stronger effect = higher value; actives 0.72% (n = 94,000); in the data active = z-score above about 3.2
* marks the source's active call; other numbers are inactive results. Sampled rows, rich in hits. Any-hit rate of the full collection: about 0.9%.

What do the screens show for `CC1CCN(S(=O)(=O)c2cn(CC(=O)NC3CCCC3)cn2)CC1`?
HIV TAR-Tat: 0.09

What do the screens show for `Cc1cc2c3c([nH]c2cc1S(=O)(=O)Nc1ccccc1)CCCC3=O`?
HIV TAR-Tat: -1.3

How did O=[N+]([O-])c1ccc(N2CCN(c3ccccc3)CC2)s1 do in these assays?
HIV TAR-Tat: 3.5

What do the screens show for `Cc1cc(=O)n2[nH]c(C)c(-c3ccc(Cl)cc3)c2n1`?
CDC25B CDK2 inh: -3.7

What do the screens show for `CCCc1cc(C(N)=S)ccn1`?
HIV TAR-Tat: 22*

Results for Cn1c(=O)c2c(-c3ccccc3Br)n(-c3cccc4cccnc34)cc2n(C)c1=O ?
HIV TAR-Tat: -2.6; CDC25B CDK2 inh: 16*

How did CCOC(=O)c1c(C)sc(-c2c(-c3ccc(Cl)cc3)[nH]c3c2c(=O)n(C)c(=O)n3C)c1O do in these assays?
HIV TAR-Tat: -4.6; CDC25B CDK2 inh: -0.47

What do the screens show for `COc1ccc(S(=O)(=O)c2cnc3ccccn3c2=O)cc1`?
HIV TAR-Tat: 0.86; CDC25B CDK2 inh: -0.57

What do the screens show for `O=C(COCc1cc(-c2cccs2)on1)N1CCC(N2CCCCC2)CC1`?
HIV TAR-Tat: -0.27

Results for Cc1ccc(Cc2nnc(-c3cc(N)ccc3F)o2)cc1 ?
HIV TAR-Tat: 34*

What do the screens show for `Cc1ccc(-n2cc3c(c2-c2ccc(Br)cc2)c(=O)n(C)c(=O)n3C)cc1N`?
HIV TAR-Tat: 1; CDC25B CDK2 inh: 1.8

How did CS(=O)(=O)c1ccc(-c2ccc(NC(=O)C(c3ccccc3)c3ccccc3)cc2)nn1 do in these assays?
HIV TAR-Tat: -0.67

How did COc1cc2nc(Nc3ccc(C)c(Cl)c3)nc(N)c2cc1OC do in these assays?
HIV TAR-Tat: 1.3; CDC25B CDK2 inh: 4.9

What do the screens show for `Cc1ccc(NS(=O)(=O)c2ccc3c(c2)NC(=O)C(C)CS3)c(Br)c1` (stereo not drawn)?
HIV TAR-Tat: 0.45

How did CCOCCCN=C1NS(=O)(=O)C(c2ccc(Cl)cc2)=C1C do in these assays?
HIV TAR-Tat: 0.57; CDC25B CDK2 inh: -0.9

What do the screens show for `O=C(CCc1nc2sc3c(c2c(=O)[nH]1)CCCCC3)N1CCN(c2cccc(Cl)c2)CC1`?
HIV TAR-Tat: 28*

Results for Cc1c(C(=O)O)sc2ncnc(Nc3cccc(Cl)c3)c12 ?
HIV TAR-Tat: 21*

How did O=C(O)CCCn1c(=S)[nH]c2c(sc3ccccc32)c1=O do in these assays?
CDC25B CDK2 inh: -2.3

Results for NC1(C(=O)O)CCCCC1 ?
CDC25B CDK2 inh: -1.7

What do the screens show for `CCN(CC)c1ccc(NS(=O)(=O)c2cc3[nH]c(=O)c(=O)[nH]c3cc2C)c(C)c1`?
HIV TAR-Tat: 14*

Results for COc1ccc(Br)cc1C1CC(=O)N2CN(C3CCCCC3)CSC2=C1C#N (stereo not drawn) ?
HIV TAR-Tat: -0.3; CDC25B CDK2 inh: -0.77

How did O=C(O)c1ccc2c(c1)[C@@H]1C=CC[C@@H]1[C@H](c1ccccn1)N2 do in these assays?
CDC25B CDK2 inh: 6*

How did COc1cccc(-c2nc(=S)c3c([nH]2)Oc2c(cccc2OC)C3)c1O do in these assays?
HIV TAR-Tat: 35*; CDC25B CDK2 inh: 7.4

What do the screens show for `CC(C)c1ccc(C2CC(=O)N3CN(Cc4ccccc4)CSC3=C2C#N)cc1` (stereo not drawn)?
HIV TAR-Tat: 0.39; CDC25B CDK2 inh: 5*

Results for CC(=O)Oc1cc2c(C(=O)NCC3CCCO3)c(C)oc2c2ccccc12 (stereo not drawn) ?
HIV TAR-Tat: 1.3; CDC25B CDK2 inh: 2.3

What do the screens show for `c1ccc(-c2c3ssnc-3c3ccccc23)cc1`?
CDC25B CDK2 inh: 17*

How did O=c1ccc(N2CCCN(S(=O)(=O)c3cnc[nH]3)CC2)nn1-c1ccccc1 do in these assays?
HIV TAR-Tat: 0.07

How did Cc1nc(NC2=NCN(Cc3ccco3)CN2)nc2ccccc12 do in these assays?
HIV TAR-Tat: 1.8; CDC25B CDK2 inh: -1.2

How did Cc1ccc(S(=O)(=O)N2CCC(c3nc(-c4cccnc4)no3)CC2)cc1 do in these assays?
HIV TAR-Tat: 0.13; CDC25B CDK2 inh: -0.66

Results for Cc1nc2cc(NCc3ccco3)ccc2n1C ?
HIV TAR-Tat: -0.08; CDC25B CDK2 inh: 16*

Results for O=C(NCc1ccco1)c1ccc2nc(-c3cccs3)c(-c3cccs3)nc2c1 ?
HIV TAR-Tat: -0.7

How did O=C(c1nc(-c2cccnc2)no1)N1CCCC1 do in these assays?
HIV TAR-Tat: 1.2

What do the screens show for `C=CCOc1ccc(C2CC(=O)Nc3c2c(C)nn3-c2nncc(-c3ccc(F)cc3)n2)cc1` (stereo not drawn)?
HIV TAR-Tat: 16*; CDC25B CDK2 inh: -1.7

Results for CCOc1cc(C2CC(=O)N3CN(c4ccc(C)c(C)c4)CSC3=C2C#N)ccc1O (stereo not drawn) ?
HIV TAR-Tat: 2.2; CDC25B CDK2 inh: 1.9
